# From publication PMC8384837, “Expanding the binding specificity for RNA recognition by a PUF domain”
# Key:
# Assay in all cases: yeast three-hybrid, YBZ-1, SC-Leu-His + 0.5 mM 3-AT, 4 days
# Conditions in all cases: tags: N-Gal4 AD-HA kept; label: inside an RPR1-promoter hybrid RNA with tandem MS2 sites; ssRNA
# [1] = molecular target: PUM1 PUF domain R5-GVE (Homo sapiens, UniProt Q14671 828-1176, C1007G;R1008V;Q1011E)
# How it was run: (§1)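 Sequencing with Illumina followed PCR amplification of the repeat regions from transformants grown four days on SC-Leu (input) or SC-Leu-His + 0.5 mM 3-AT (selection). The transformants were strain YBZ-1 with a LexA–MS2 coat fusion and a HIS3 reporter, carrying Pumilio-1 PUF domain libraries and matching RNA elements. The interaction score is the log change in variant frequency from input to selection, computed in log2 with a pseudocount of 1 for absent variants.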
# [2] = molecular target: PUM1 PUF domain R5-KHW (Homo sapiens, UniProt Q14671 828-1176, C1007K;R1008H;Q1011W)
# How it was run: as §1
# [3] = molecular target: PUM1 PUF domain R5-DQQ (Homo sapiens, UniProt Q14671 828-1176, C1007D;R1008Q)
# How it was run: as §1
# [4] = molecular target: PUM1 PUF domain R5-LYC (Homo sapiens, UniProt Q14671 828-1176, C1007L;R1008Y;Q1011C)
# How it was run: as §1
# [5] = molecular target: PUM1 PUF domain R5-RYW (Homo sapiens, UniProt Q14671 828-1176, C1007R;R1008Y;Q1011W)
# How it was run: as §1
# [6] = molecular target: PUM1 PUF domain R4-DHL (Homo sapiens, UniProt Q14671 828-1176, N971D;Q975L)
# How it was run: as §1
# [7] = molecular target: PUM1 PUF domain R8-KRL (Homo sapiens, UniProt Q14671 828-1176, N1122K;Y1123R;Q1126L)
# How it was run: as §1
# [8] = molecular target: PUM1 PUF domain R4-NRM (Homo sapiens, UniProt Q14671 828-1176, H972R;Q975M)
# How it was run: as §1
# [9] = molecular target: PUM1 PUF domain R8-QWR (Homo sapiens, UniProt Q14671 828-1176, N1122Q;Y1123W;Q1126R)
# How it was run: as §1
# [10] = molecular target: PUM1 PUF domain R4-RHA (Homo sapiens, UniProt Q14671 828-1176, N971R;Q975A)
# How it was run: as §1
# [11] = molecular target: PUM1 PUF domain R8-RWN (Homo sapiens, UniProt Q14671 828-1176, N1122R;Y1123W;Q1126N)
# How it was run: as §1
# [12] = molecular target: PUM1 PUF domain R4-NNH (Homo sapiens, UniProt Q14671 828-1176, H972N;Q975H)
# How it was run: as §1
# [13] = molecular target: PUM1 PUF domain R4-PYL (Homo sapiens, UniProt Q14671 828-1176, N971P;H972Y;Q975L)
# How it was run: as §1
# [14] = molecular target: PUM1 PUF domain R4-CMS (Homo sapiens, UniProt Q14671 828-1176, N971C;H972M;Q975S)
# How it was run: as §1
# [15] = molecular target: T1, PUM1 PUF domain R6-VWY (Homo sapiens, UniProt Q14671 828-1176, N1043V;Y1044W;Q1047Y)
# T1 sequence: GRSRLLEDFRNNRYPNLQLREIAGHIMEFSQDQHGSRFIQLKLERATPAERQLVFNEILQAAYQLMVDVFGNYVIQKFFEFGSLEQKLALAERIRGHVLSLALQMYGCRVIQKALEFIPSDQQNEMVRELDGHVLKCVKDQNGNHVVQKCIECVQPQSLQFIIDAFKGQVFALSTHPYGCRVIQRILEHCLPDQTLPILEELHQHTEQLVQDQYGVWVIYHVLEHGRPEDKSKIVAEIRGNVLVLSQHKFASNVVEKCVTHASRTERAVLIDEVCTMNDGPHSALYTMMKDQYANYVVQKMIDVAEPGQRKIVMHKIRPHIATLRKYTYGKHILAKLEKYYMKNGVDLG
# How it was run: as §1
# [16] = molecular target: PUM1 PUF domain R1-KCV (Homo sapiens, UniProt Q14671 828-1176, S863K;R864C;Q867V)
# How it was run: as §1
# [17] = molecular target: PUM1 PUF domain R3-RSH (Homo sapiens, UniProt Q14671 828-1176, C935R;R936S;Q939H)
# How it was run: as §1
# [18] = molecular target: PUM1 PUF domain R2-RKA (Homo sapiens, UniProt Q14671 828-1176, N899R;Y900K;Q903A)
# How it was run: as §1
# [19] = molecular target: PUM1 PUF domain R7-LTC (Homo sapiens, UniProt Q14671 828-1176, S1079L;N1080T;E1083C)
# How it was run: as §1
sequence,measurement,setting,value
GGCUAGAACUAGUGGAUCCCCCGGCGCCCGGCGGCUCGAGCCCGGGUAAGUGUGAAUAGUCUGCAUGCCGCCGGGCGCCAUGCCUGCAGGUCGACUCUAGAAAACAUG,binding signal,[1],3.01 log2 enrichment (interaction score)
GGCUAGAACUAGUGGAUCCCCCGGCGCCCGGCGGCUCGAGCCCGGGUAAGUGUCAAUAGUCUGCAUGCCGCCGGGCGCCAUGCCUGCAGGUCGACUCUAGAAAACAUG,binding signal,[2],2.97 log2 enrichment (interaction score)
same,binding signal,[3],5.11 log2 enrichment (interaction score)
GGCUAGAACUAGUGGAUCCCCCGGCGCCCGGCGGCUCGAGCCCGGGUAAGUGUUAAUAGUCUGCAUGCCGCCGGGCGCCAUGCCUGCAGGUCGACUCUAGAAAACAUG,binding signal,[2],3.92 log2 enrichment (interaction score)
same,binding signal,[4],2.27 log2 enrichment (interaction score)
same,binding signal,[5],3.92 log2 enrichment (interaction score)
GGCUAGAACUAGUGGAUCCCCCGGCGCCCGGCGGCUCGAGCCCGGGUAAGUGUAAAUAGUCUGCAUGCCGCCGGGCGCCAUGCCUGCAGGUCGACUCUAGAAAACAUG,binding signal,[6],2.49 log2 enrichment (interaction score)
same,binding signal,[4],3.33 log2 enrichment (interaction score)
same,binding signal,[7],1.26 log2 enrichment (interaction score)
same,binding signal,[8],3.21 log2 enrichment (interaction score)
same,binding signal,[9],4.74 log2 enrichment (interaction score)
same,binding signal,[10],3.02 log2 enrichment (interaction score)
same,binding signal,[5],2.33 log2 enrichment (interaction score)
same,binding signal,[3],2.81 log2 enrichment (interaction score)
same,binding signal,[11],4.57 log2 enrichment (interaction score)
GGCUAGAACUAGUGGAUCCCCCGGCGCCCGGCGGCUCGAGCCCGGGUAAGUGUAUAUAGUCUGCAUGCCGCCGGGCGCCAUGCCUGCAGGUCGACUCUAGAAAACAUG,binding signal,[6],3.13 log2 enrichment (interaction score)
same,binding signal,[12],2.5 log2 enrichment (interaction score)
same,binding signal,[13],3.32 log2 enrichment (interaction score)
same,binding signal,[14],3.01 log2 enrichment (interaction score)
GGCUAGAACUAGUGGAUCCCCCGGCGCCCGGCGGCUCGAGCCCGGGUAAGUGAAAAUAGUCUGCAUGCCGCCGGGCGCCAUGCCUGCAGGUCGACUCUAGAAAACAUG,binding signal,[15],3.66 log2 enrichment (interaction score)
GGCUAGAACUAGUGGAUCCCCCGGCGCCCGGCGGCUCGAGCCCGGGUAAGUGUAAAUUGUCUGCAUGCCGCCGGGCGCCAUGCCUGCAGGUCGACUCUAGAAAACAUG,binding signal,[16],3.99 log2 enrichment (interaction score)
GGCUAGAACUAGUGGAUCCCCCGGCGCCCGGCGGCUCGAGCCCGGGUAAGUGUACAUAGUCUGCAUGCCGCCGGGCGCCAUGCCUGCAGGUCGACUCUAGAAAACAUG,binding signal,[14],2.83 log2 enrichment (interaction score)
GGCUAGAACUAGUGGAUCCCCCGGCGCCCGGCGGCUCGAGCCCGGGUAAGUGUAAUUAGUCUGCAUGCCGCCGGGCGCCAUGCCUGCAGGUCGACUCUAGAAAACAUG,binding signal,[17],3.41 log2 enrichment (interaction score)
GGCUAGAACUAGUGGAUCCCCCGGCGCCCGGCGGCUCGAGCCCGGGUAAGCGUAAAUAGUCUGCAUGCCGCCGGGCGCCAUGCCUGCAGGUCGACUCUAGAAAACAUG,binding signal,[7],3.37 log2 enrichment (interaction score)
same,binding signal,[9],5.32 log2 enrichment (interaction score)
same,binding signal,[11],0.65 log2 enrichment (interaction score)
GGCUAGAACUAGUGGAUCCCCCGGCGCCCGGCGGCUCGAGCCCGGGUAAGUGUAAAGAGUCUGCAUGCCGCCGGGCGCCAUGCCUGCAGGUCGACUCUAGAAAACAUG,binding signal,[18],7.14 log2 enrichment (interaction score)
GGCUAGAACUAGUGGAUCCCCCGGCGCCCGGCGGCUCGAGCCCGGGUAAGUUUAAAUAGUCUGCAUGCCGCCGGGCGCCAUGCCUGCAGGUCGACUCUAGAAAACAUG,binding signal,[19],3.36 log2 enrichment (interaction score)
